Records with an inconclusive call do not appear. A call without a number means that no potency is given here. The source made the active and inactive calls. Calls follow the shape of the dose curve; as a rule, active = well fitted inhibition curve with a large enough effect; inconclusive = small, poorly fitted or top-dose-only effect; inactive = flat fitted curve, though single readings scatter.

The target in the assay is Phospholipid hydroperoxide glutathione peroxidase GPX4 (Homo sapiens) (UniProt P36969). As to the kind of experiment: Primary qHTS Assay for Inhibitors of Recombinant Selenoprotein Glutathione Peroxidase 4 (GPX4) (AID 1845192). Also: nearly all actives have a fitted effect of over 65% in size. The note with it: recombinant GPX4, GR-coupled NADPH fluorescence, 15 min; series mostly up to 50 µM. The method, boiled down: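 Steps: GPX4 plus compound, 30 min RT; add GR/GSH/NADPH master mix; start with cumene hydroperoxide; read 340/450 nm fluorescence at 0 and 15 min. Finals were 200 nM GPX4, 1 mM GSH, 0.5 mM CHP, 0.5 mM NADPH, 100 nM GR.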
Chain of Phospholipid hydroperoxide glutathione peroxidase GPX4 (Homo sapiens) (P36969 whole entry, looked up): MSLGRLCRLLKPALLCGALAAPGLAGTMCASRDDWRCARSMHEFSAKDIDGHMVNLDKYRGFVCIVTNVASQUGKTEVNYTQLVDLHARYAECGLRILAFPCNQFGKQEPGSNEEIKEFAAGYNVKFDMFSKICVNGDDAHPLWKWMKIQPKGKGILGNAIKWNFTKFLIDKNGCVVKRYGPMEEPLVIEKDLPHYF
A general note: qHTS replaces the single test concentration by a dilution series.
In the case of `CN(C)CCC(c1ccccc1)c1ccccn1` (stereo unspecified), the Potency entry is “inactive”.

For `CC1=C(/C=C/C(C)=C/C=C/C(C)=C/C(=O)Nc2ccc(O)cc2)C(C)(C)CCC1`, the Potency entry is “inactive”.

Turning to `O=C(O)CCc1nc(-c2ccccc2)c(-c2ccccc2)o1`, the Potency result is “inactive”.

As to `O=c1cc(-c2cccc3c2Sc2ccccc2S3)oc(N2CCOCC2)c1`, the Potency result was “inactive”.

Turning to `CC(C)NCC(O)COc1cccc2[nH]ccc12` (stereo unspecified), the Potency entry is “inactive”.

For `CC/C(=C(\c1ccccc1)c1ccc(OCCN(C)C)cc1)c1ccccc1`, the Potency result was “inactive”.

With `CCCCCNC(=O)N1CCC(CN(Cc2ccc(Cl)cc2)Cc2ccc([N+](=O)[O-])s2)C1` (stereo unspecified), the Potency entry was “inactive”.

Turning to `O=c1cc(N2CCOCC2)oc2c(-c3cccc4c3sc3ccccc34)cccc12`, the Potency entry was “inactive”.

On to `NC(N)=Nc1nc(CSCC/C(N)=N/S(N)(=O)=O)cs1`, for which the Potency result was “inactive”.

With `Clc1ccc(C(c2ccc(Cl)cc2)n2cc[n+](CC(OCc3ccc(Cl)cc3Cl)c3ccc(Cl)cc3Cl)c2)cc1` (stereo unspecified), the Potency result is “inactive”.

Regarding `CO[C@@H](C(=O)N1Cc2[nH]nc(NC(=O)c3ccc(N4CCN(C)CC4)cc3)c2C1)c1ccccc1`, the Potency entry is “inactive”.

With `COc1ccccc1N1CCN(CCCNc2cc(=O)n(C)c(=O)n2C)CC1`, the Potency entry is “inactive”.

Regarding `Cc1cnc(C(=O)O)c[n+]1[O-]`, the Potency result is “inactive”.

As to `CCN(CC)C(=O)c1ccc(O)c(OC)c1`, the Potency entry is “inactive”.

In the case of `CCN(CC)CCNC(=O)c1ccc(N)cc1`, the Potency entry is “inactive”.

`O=C(O)Cc1cccc2ccccc12`: the Potency entry was “inactive”.

Turning to `CC(C)(Cc1ccc2ccccc2c1)NC[C@@H](O)COc1cccc(Cl)c1C#N`, the Potency result is “inactive”.

For the compound `CC(=O)O[C@]1(C(C)=O)CC[C@H]2[C@@H]3C=C(Cl)C4=CC(=O)[C@@H]5C[C@@H]5[C@]4(C)[C@H]3CC[C@@]21C`, the Potency entry is “inactive”.

In the case of `Clc1ccc(Cn2c(CN3CCCC3)nc3ccccc32)cc1`, the Potency result was “inactive”.

`CCN1CCC[C@H]1CNC(=O)c1cc(S(N)(=O)=O)ccc1OC`: the Potency entry is “inactive”.

In the case of `CCOC(CN1C(=O)[C@](CC(=O)Nc2ccc(C)cc2)(NC(=O)Nc2ccc(C)cc2)c2ccccc21)OCC`, the Potency result was “inactive”.

Take `COC(=O)[C@@H]1[C@H]2C[C@H]3c4[nH]c5ccccc5c4CCN3C[C@@H]2CC[C@@H]1O`: the Potency entry is “inactive”.

As to `N#C[C@H]1C[C@H]2C[C@@H]2N1C(=O)[C@@H](N)C12CC3CC(CC(O)(C3)C1)C2`, the Potency result was “inactive”.

For `COc1ccc(-n2c(C)c([N+](=O)[O-])c3ccc(O)cc32)cc1`, the Potency entry is “inactive”.

Consider `CCCNC(=O)NS(=O)(=O)c1ccc(Cl)cc1`, for which the Potency result was “inactive”.

On to `N#Cc1ccc(NC(=O)Nc2ccccc2Br)c2n[nH]nc12`, for which the Potency entry is “inactive”.

The values above are taken from PubChem BioAssay (NCATS).
